# Measured values taken from PubChem BioAssay (NCATS).
# Inconclusive results are not listed. Values without a mark were called inactive. The source made the active and inactive calls. Calls follow the shape of the dose curve; as a rule, active = well fitted curve in the direction sought with a large enough effect; inconclusive = small, poorly fitted or top-dose-only effect, or another doubt; inactive = no such curve, though single readings can be large; an effect the other way counts as inactive or inconclusive.
# Tests used:
# [1] = Cellular viability qHTS for adrenocortical cancer (ACC) cell line SW-13 (AID 1963989); settings: SW-13 ACC cells viability, CellTiter-Glo, 48 h; activity (max response): hits give low values; also: nearly all actives have a fitted effect of over 65% in size;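 as to activity (max response): cells grown in serum-free medium with ITS supplement; % is scaled to controls: 0 for no effect and ±100 for the full control effect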
# Procedure, shortened: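 Compound titrations (up to 46 uM final, in DMSO) were applied to SW-13 cells for 48 h at 37C/5% CO2. Reading used CellTiter-Glo after 20 min at room temperature; fitted curves yielded IC50 and efficacy.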
# [2] = Quantitative highthroughput screen to assess conditional lethalithy of SEM cells grown in RPMI1640 with unreated serum (RPMI+s) (AID 1963883); also: nearly all actives have a fitted effect of over 35% in size;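 as to viability: 100% = DMSO wells and 0% = empty wells without cells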
# Procedure, shortened: (§1)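 Each medium arm—HPLM with 10% dialyzed FBS, or RPMI1640 with 5 mM glucose and 10% untreated or dialyzed FBS—was screened against an 11-point, 3-fold compound titration for 48 h at 37 °C, with CellTiter-Glo luminescence as endpoint.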
# [3] = Quantitative highthroughput screen to assess conditional lethalithy of P12 Ichikawa cells grown in RPMI1640 with untreated serum (RPMI+s) (AID 1963881); settings: Potency: viability; also: nearly all actives have a fitted effect of over 35% in size
# Procedure, shortened: as §1
# [4] = Quantitative highthroughput screen to assess conditional lethalithy of SEM cells grown in RPMI1640 with dialyzed fetal bovine serum (RPMI+ds) (AID 1963884); also: nearly all actives have a fitted effect of over 35% in size;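 as to viability: series mostly up to about 46 µM; 100% = DMSO control wells and 0% = empty wells without cells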
# Procedure, shortened: as §1
# [5] = Quantitative highthroughput screen to assess conditional lethalithy of SEM cells grown in Human Plasma-Like Medium with dialyzed fetal bovine serum (HPLM+ds) (AID 1963882); also: nearly all actives have a fitted effect of over 35% in size; as to viability: series mostly up to about 46 µM
# Procedure, shortened: as §1
# [6] = Quantitative highthroughput screen to assess conditional lethalithy of P12 Ichikawa cells grown in RPMI1640 with dialyzed fetal bovine serum (RPMI+ds) (AID 1963880); settings: Potency: P12-Ichikawa viability; also: nearly all actives have a fitted effect of over 35% in size
# Procedure, shortened: as §1
# [7] = Cellular viability qHTS for adrenocortical cancer (ACC) cell line NCI-H295R (AID 1963990); also: nearly all actives have a fitted effect of over 60% in size
# Procedure, shortened: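 Readout: CellTiter-Glo luminescence, 20 min RT. Exposure: 48 h, 37C/5% CO2. Cells: NCI-H295R, ITS-DMEM serum-free. Range: up to 46 uM. Analysis: 4PL fit, IC50 plus efficacy.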
# Potency is read from the fitted curve at half-maximal effect.
smiles,measurement,setting,value
c1ccc(-c2ccc(C(c3ccccc3)n3ccnc3)cc2)cc1 (stereo not given),Potency,[1],18.4 µM (active)
C[C@@H](Oc1ccc2[nH]nc(C=Cc3cnn(CCO)c3)c2c1)c1c(Cl)cncc1Cl,Potency,[2],0.264 µM (active)
O=C(CCN1CCN2CCCC2C1)N1c2ccccc2Sc2ccc(Cl)cc21 (stereo not given),activity (max response),[1],-13.8%
Oc1cc(O)cc(C=Cc2ccc(O)c(O)c2)c1,Potency,[2],18.7 µM (active)
CC1CC(=O)NN=C1c1ccc(NCC(C)(C)NCC(O)COc2cc(Cl)ccc2C#N)cc1 (stereo not given),activity (max response),[1],-8.94%
CCCC(C(=O)OCCN(CC)CC)(c1ccccc1)c1ccccc1,Potency,[1],20.6 µM (active)
CCCCCC1Nc2cc(C(F)(F)F)c(S(N)(=O)=O)cc2S(=O)(=O)N1 (stereo not given),activity (max response),[1],4.72%
CC(=O)[C@H]1CC[C@H]2[C@@H]3C=CC4=CC(=O)CC[C@@]4(C)[C@@H]3CC[C@]12C,activity (max response),[1],-20.4%
CN1CCN(CCCN2c3ccccc3Sc3ccc(Cl)cc32)CC1,Potency,[3],8.33 µM (active)
same,Potency,[4],inactive
CCOC(=O)N1CCN([N+]([O-])=NOc2ccc([N+](=O)[O-])cc2[N+](=O)[O-])CC1,Potency,[2],4.18 µM (active)
same,Potency,[4],4.69 µM (active)
Cc1cc(O)c(-c2ccc([C@@H](C)CN)cc2)c2c1[nH]c(=O)c1sccc12,activity (max response),[1],-7.01%
O=[N+]([O-])c1nccn1CO[C@@H](CO)[C@H](O)CO,activity (max response),[1],-4.12%
Cn1ncc(Cl)c1-c1cc(C(=O)N[C@H](CN)Cc2cccc(F)c2)sc1Cl,activity (max response),[1],-8.31%
CO[C@H]1/C=C\O[C@@]2(C)Oc3c(C)c(O)c4c(O)c(c5c(nc6cc(C)ccn65)c4c3C2=O)NC(=O)C(C)=CC=C[C@H](C)[C@H](O)[C@@H](C)[C@@H](O)[C@@H](C)[C@H](OC(C)=O)[C@H]1C,Potency,[5],18.7 µM (active)
same,Potency,[4],14.8 µM (active)
CC(C)N(CCCNC(=O)Nc1ccc(C(C)(C)C)cc1)C[C@H]1O[C@@H](n2ccc3c(N)ncnc32)[C@H](O)[C@@H]1O,activity (max response),[1],-3.92%
CC(C)=CCCC(C)=CCCC(C)=CCSc1ccccc1C(=O)O,Potency,[5],6.62 µM (active)
same,Potency,[4],11.8 µM (active)
CC(=O)OCC(=O)[C@H]1CC[C@H]2[C@@H]3CCC4=CC(=O)CC[C@]4(C)[C@H]3CC[C@]12C,activity (max response),[1],2.66%
CC(C)n1c(/C=C/[C@@H](O)C[C@@H](O)CC(=O)O)c(-c2ccc(F)cc2)c2ccccc21,activity (max response),[1],5.25%
CCCCCOc1ccc(C2SC(=O)NC2=O)cc1OCC (stereo not given),activity (max response),[1],-6.25%
CN(C(Cc1ccc(OS(=O)(=O)c2cccc3cnccc23)cc1)C(=O)N1CCN(c2ccccc2)CC1)S(=O)(=O)c1cccc2cnccc12 (stereo not given),Potency,[6],18.7 µM (active)
same,activity (max response),[1],5.6%
same,Potency,[7],inactive
CCCc1c(OCCCOc2ccc(OCC(=O)O)cc2)ccc(C(C)=O)c1O,activity (max response),[1],-13.7%
Cc1ccc(C(C)C)cc2c(C)ccc1-2,activity (max response),[1],0.775%
CS(=O)(=O)Oc1ccc2c(NC(N)=O)c(C(=O)c3ccc(Cl)cc3Cl)oc2c1,Potency,[5],inactive
same,Potency,[2],inactive
same,activity (max response),[1],-2.55%
same,Potency,[7],inactive
Cc1cc(=O)c2c(O)c3c(O)cc(=O)c4c3c3c(cc(O)c1c23)C(C)(C)C=4O,Potency,[5],inactive
same,Potency,[4],inactive
same,Potency,[1],1.78 µM (active)
same,Potency,[7],2.24 µM (active)
COc1cc2nc(-c3cc(F)ccc3O)nc(N[C@@H]3CNC[C@@H]3C(C)(C)O)c2cc1OC,Potency,[5],0.332 µM (active)
same,Potency,[2],0.469 µM (active)
COc1ccccc1Oc1c(NS(=O)(=O)c2ccc(C(C)(C)C)cc2)nc(-c2ncccn2)nc1OCCO,activity (max response),[1],-3.16%
NC(N)=NC(=O)Cc1c(Cl)cccc1Cl,activity (max response),[1],-7.72%
Cc1ccc(Nc2cc(N[C@@H]3CCCC[C@@H]3N)nnc2C(N)=O)nc1C,activity (max response),[1],-5.27%
COc1cc([C@@H]2c3cc4c(cc3[C@@H](O[C@@H]3O[C@@H]5CO[C@@H](c6cccs6)O[C@@H]5[C@H](O)[C@@H]3O)[C@H]3COC(=O)[C@H]23)OCO4)cc(OC)c1O,Potency,[3],0.743 µM (active)
CCCCC[C@H](O)C=C[C@H]1[C@H](O)CC(=O)[C@H]1CCCCCCC(=O)O,Potency,[2],4.18 µM (active)
Cc1cn2c(-c3cn[nH]c3)cnc2c(Nc2ccc(C(=O)N3CCNCC3)cc2F)n1,Potency,[3],18.7 µM (active)
same,Potency,[5],13.2 µM (active)
same,Potency,[2],14.8 µM (active)
same,Potency,[4],14.8 µM (active)
O=C(O)C=Cc1ccc(O)c(O)c1,Potency,[6],26.4 µM (active)
same,Potency,[2],13.2 µM (active)
same,Potency,[4],14.8 µM (active)
